TDP1 cell noCPT = qHTS for Inhibitors of human tyrosyl-DNA phosphodiesterase 1 (TDP1): qHTS in cells in absence of CPT; DT40 Tdp1-/- hTDP1 cells, no CPT, ATP luminescence, 48 h; Potency, µM (top dose mostly 46.2 µM), for the others: top-dose activity change, negative = growth inhibition, actives largely listed as inhibitors; 420,000 tested, 15% active; also: potency is read from the fitted curve at half-maximal effect; % is scaled to controls: 0 for no effect and ±100 for the full control effect; nearly all actives have a fitted effect of over 55% in size
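Seeded 400 DT40-hTDP1 cells/well (vehicle DMSO, no 20 nM CPT); pinned compounds; ≥48 hr at 37 °C; CellTiter-Glo luminescence as viability measure.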
TGFb inhibitor = TGF-b pathway inhibition. AID 588855. HepG2 CAGA-GFP TGF-b/SMAD3 reporter, GFP fluorescence, 18 h; TGF-beta stimulated, 500 pg/mL final. Potency, µM (highest dose often 46.1 µM), inactives show at the highest dose activity, negative = inhibition, actives largely listed as inhibitors. 410,000 tested, 1.2% active; also: potency is read from the fitted curve at half-maximal effect; % is scaled to controls: 0 for no effect and ±100 for the full control effect; nearly all actives have a fitted effect of over 65% in size
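First, reporter cells (HEPG2 CAGA-GFP) rested 2 h at 37 degrees C. Next, compounds were pinned in and TGF-beta added to 500 pg/mL final. After 18 h, GFP was imaged per cell and summed per well.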
IL1B secr inh = inhibitors of inflammasome signaling (IL-1 beta secretion). THP-1 LPS/ATP IL-1B secretion, AlphaLISA, 16 h; active compounds read low. activity change, % at 57.5 µM. 360,000 tested, 4.7% active. AID 743279; in the data active = activity change below about -50%; inconclusive = mostly about -30% to -49%; also: % is scaled to controls: 0 for no effect and ±100 for the full control effect
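Secreted IL-1B measured by AlphaLISA bead assay after 16 h compound exposure of THP-1 cells; compounds (final up to 57.5 uM) added 1 h before LPS (250 ng/mL) and ATP (1.25 mM) stimulation; lower signal means less secretion.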
DT40 TDP1 CPT = DT40-hTDP1 cell growth loss with CPT; Potency, µM (highest dose often 46.2 µM), inactives show at the highest dose activity change, negative = growth inhibition, actives largely listed as inhibitors; chicken DT40 Tdp1-/-;hTDP1 cells + 20 nM CPT, ATP luminescence, 48 h; 420,000 tested, 12% active; AID 686979; also: potency is read from the fitted curve at half-maximal effect; % is scaled to controls: 0 for no effect and ±100 for the full control effect; nearly all actives have a fitted effect of over 55% in size
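Cell growth measured by CellTiter-Glo luminescence after a minimum 48 h, 37 C compound exposure with 20 nM CPT in Tdp1-knockout DT40 cells stably expressing hTDP1, seeded 400/well; qHTS titration format.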
HepG2 tox-1 = kills HepG2 cells in TGF-b inhibitor counter-screen. HepG2 CAGA-GFP viability, ATP luminescence, 18 h. Potency, µM (titrated, usually from 46.1 µM), for inactives: top-dose activity change, negative = cytotoxicity, usual class: cytotoxic. 410,000 tested, 0.76% active. AID 588856; also: potency is read from the fitted curve at half-maximal effect
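CellTiter-Glo luminescence gave cytotoxicity after 18 hours at 37 degrees C. The cells were HepG2 CAGA-GFP in 1% FBS DMEM, stimulated with 500 pg/mL TGF-beta after compound addition. %Activity was normalised to no-cell wells (complete cell-killing) and DMSO (no toxicity), and curves were fitted and classified.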
TDP1 inh = blocks human tyrosyl-DNA phosphodiesterase 1; 350,000 tested, 0.28% active; Potency, µM (titrated, usually from 130 µM), for inactives: top-dose activity change, negative = inhibition, usual class: inhibitors; Q9NUW8; recombinant TDP1, AlphaScreen DNA substrate cleavage; also: potency is read from the fitted curve at half-maximal effect; % is scaled to controls: 0 for no effect and ±100 for the full control effect; nearly all actives have a fitted effect of over 40% in size
Target sequence (Q9NUW8 whole entry, looked up): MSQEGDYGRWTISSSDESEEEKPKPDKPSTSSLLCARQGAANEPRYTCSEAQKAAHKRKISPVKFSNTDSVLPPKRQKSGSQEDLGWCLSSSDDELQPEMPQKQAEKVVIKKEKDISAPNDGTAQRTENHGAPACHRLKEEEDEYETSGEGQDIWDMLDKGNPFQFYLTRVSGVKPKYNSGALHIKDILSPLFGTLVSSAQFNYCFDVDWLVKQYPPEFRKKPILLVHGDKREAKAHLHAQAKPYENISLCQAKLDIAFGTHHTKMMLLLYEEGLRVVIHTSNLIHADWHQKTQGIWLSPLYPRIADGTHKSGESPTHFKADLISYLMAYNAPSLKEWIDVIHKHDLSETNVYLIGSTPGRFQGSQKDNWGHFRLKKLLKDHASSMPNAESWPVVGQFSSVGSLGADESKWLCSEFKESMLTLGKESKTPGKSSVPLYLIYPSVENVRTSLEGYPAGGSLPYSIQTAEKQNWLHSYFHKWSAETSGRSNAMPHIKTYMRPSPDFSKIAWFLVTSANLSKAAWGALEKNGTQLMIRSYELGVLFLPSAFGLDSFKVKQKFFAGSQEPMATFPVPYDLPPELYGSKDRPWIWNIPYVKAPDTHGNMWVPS
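Tdp1 1 nM final; 15 min RT w/ cpd; substrate 15 nM, 5 min; beads 10 ug/ml, 10 min; AlphaScreen read. Neg ctrl: no enzyme.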
TGFb CAGA inh = confirmation of TGF-b signaling inhibitors in HepG2 reporter cells; shares compounds with TGFb inhibitor; HepG2 CAGA-GFP TGF-b reporter, GFP fluorescence, 18 h; cells stimulated with TGF-beta, 500 pg/mL; Potency, µM (highest dose often 46.1 µM), for the others: top-dose activity, negative = inhibition, usual class: inhibitors; 1,600 tested, 63% active; also: potency is read from the fitted curve at half-maximal effect; % is scaled to controls: 0 for no effect and ±100 for the full control effect; nearly all actives have a fitted effect of over 65% in size
HepG2 tox-2 = HepG2 cytotoxicity, TGF-b inhibitor counterscreen | 1,600 tested, 27% active | shares compounds with TGFb inhibitor | HepG2 CAGA-GFP viability, ATP luminescence, 18 h; cells stimulated with TGF-beta, 500 pg/mL | Potency, µM (doses to about 46.1 µM), inactives show top-dose activity, negative = cytotoxicity, actives largely listed as inhibitors; also: potency is read from the fitted curve at half-maximal effect; % is scaled to controls: 0 for no effect and ±100 for the full control effect; nearly all actives have a fitted effect of over 70% in size
TGFb CCL64 inh = orthogonal confirmation of TGF-b inhibitors in CCL64 cells; CCL64 CAGA-GFP reporter, TGF-b stimulated, GFP fluorescence, 18 h; AID 720536; shares compounds with TGFb inhibitor; Potency, µM (highest dose often 46.1 µM), for the others: at the highest dose activity, negative = inhibition, actives largely listed as inhibitors; 1,600 tested, 41% active; also: potency is read from the fitted curve at half-maximal effect; nearly all actives have a fitted effect of over 65% in size
COP TGFb inh = TGF-b inhibition validated with COP promoter. shares compounds with TGFb inhibitor. HepG2 COP-GFP TGF-b reporter, GFP fluorescence, 18 h; cells stimulated by added recombinant TGF-beta. Potency, µM (doses to about 46.1 µM), without a hit: at the highest dose activity, negative = inhibition, most hits filed as inhibitors. 1,600 tested, 3% active. AID 720537; also: potency is read from the fitted curve at half-maximal effect; nearly all actives have a fitted effect of over 70% in size
Starred values were filed as active, the others as inactive; ? = inconclusive; / = not tested or not shown; ! = a repeat was not active; [ ] = dose if it differs, or a comment. A selection: hits, their analogues and other compounds. The true share with any hit is near 18%. Unless noted, calls follow the shape of the dose curve; as a rule, active = well fitted curve in the direction sought with a large enough effect; inconclusive = small, poorly fitted or top-dose-only effect, or another doubt; inactive = no such curve, though single readings can be large; an effect the other way counts as inactive or inconclusive.

SMILES | TDP1 cell noCPT | TGFb inhibitor | IL1B secr inh | DT40 TDP1 CPT | HepG2 tox-1 | TDP1 inh | TGFb CAGA inh | HepG2 tox-2 | TGFb CCL64 inh | COP TGFb inh
Cc1cn([C@H]2C[C@H](O)[C@@H](CNCc3ccccc3OCCCN3CCOCC3)O2)c(=O)[nH]c1=O | 7.9% | -0.5% | ? | 8.3% | 8.9% | / | / | / | / | /
COc1ccc(C)c2sc(=NC(=O)c3cccc(N4C(=O)CCC4=O)c3)n(C)c12 | 2.7% | -0.6% | 45.7 | -11.6% | -8.9% | 4.2% | / | / | / | /
CCC(=O)N=c1sc2c(OC)ccc(OC)c2n1C | -10.6% | 1.9% | 17.7 | 8.7% | -13.9% | / | / | / | / | /
O=C(Nc1cccc(NC(=O)c2ccc([N+](=O)[O-])o2)c1)c1ccco1 | 5.17µM* | 3.98µM* | -89.6* | 5.8µM* | 11.2µM* | 5.5% | 6.51µM* | ? | 16.4µM* | ?
O=[N+]([O-])c1cc2no[n+]([O-])c2cc1N1CCCCC1 | 0.92µM* | 2.82µM* | -78.4* | 0.581µM* | 5.5% | / | 1.64µM* | 6.51µM* | 3.66µM* | ?
CCOc1ccc(S(=O)(=O)NCCC(=O)NCC(c2ccco2)N2CCCCC2)cc1 (centres undefined) | 5.7% | 1.2% | -24.2 | 4.4% | -0.6% | -0.6% | / | / | / | /
CC(C)(C)c1ccc(Cn2cnc(-c3ccc([N+](=O)[O-])cc3)c2)cc1 | 23.1µM* | 8.91µM* | ? | 23.1µM* | -21.2% | 8.1% | 20.6µM* | ? | ? | 50.9%
COc1ccc(-c2nc(NC(=O)C3CC(=O)N(c4ccc5c(c4)OCCO5)C3)sc2C)cc1 (centres undefined) | 6.31µM* | 11.2µM* | 17.3 | 6.31µM* | -1.5% | 3.2% | 6.51µM* | ? | ? | 31.0%
COc1ccc(NC(=O)CSC2=Nc3ccccc3C3=NC(CC(=O)NCCc4ccccc4)C(=O)N23)cc1 (centres undefined) | -13.9% | -1.3% | / | -16.9% | -25.4% | 2.5% | / | / | / | /
CCCCC[C@H]1CN(CCc2ccccc2)C(=O)[C@@H]1CC(=O)NCc1ccc(OC)cc1 | 18.4µM* | 10µM* | -78.3* | ? | 7.08µM*! | / | ? | -26.8% | ? | 28.4%
Cc1ccc(-n2c(SCC(N)=O)nc3c(c2=O)C2(CCCC2)Cc2ccccc2-3)cc1 | ? | 8.91µM* | -62.7* | -25.4% | 11.0% | 2.7% | 13µM* | 14.6µM* | ? | 19.0%

Assay outcomes: PubChem, National Center for Advancing Translational Sciences (NCATS)
